20 compounds from PubChem BioAssay (NCI) can be followed below.

Experiment [1] in a line: NCI Yeast Anticancer Drug Screen. Data for the rad50 strain (AID 155).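 Further: 0% = growth of vehicle-only cultures of the same strain.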 The note with it: S. cerevisiae rad50 strain growth inhibition; at 50.0 µM; hits give high values. The method in brief: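 Compounds were tested on a yeast strain with an engineered DNA damage repair alteration; the reported value is growth inhibition normalised to vehicle treatment.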
A short description of experiment [2]: NCI Yeast Anticancer Drug Screen. Data for the mec2-1 strain (AID 157). The note with it: S. cerevisiae mec2-1 strain, at 50.0 µM, hits give high values. In short, it runs like this:
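Test agents were screened against the mec2-1 yeast strain, with defined DNA repair or cell cycle alteration. Growth was scored as inhibition against vehicle-only controls.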

Experiment [3] can be described thus: NCI Yeast Anticancer Drug Screen. Data for the sgs1 mgt1 strain (AID 161).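 Further: 0% = growth of cultures given vehicle only.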 The note with it: S. cerevisiae sgs1 mgt1 strain, at 50.0 µM, hits give high values. The method in brief: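 Mutant yeast exposed to compound; growth scored against vehicle-only wells.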
Experiment [4] can be described thus: NCI Yeast Anticancer Drug Screen. Data for the cln2 rad14 strain (AID 165).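 Further: 0% = growth equal to vehicle treated cultures.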 As to conditions: S. cerevisiae cln2 rad14 strain, at 50.0 µM, hits give high values. In short, it runs like this: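 Growth of compound-exposed yeast (cln2 rad14 genotype) measured and expressed as inhibition relative to vehicle.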
Experiment [5] in a line: NCI Yeast Anticancer Drug Screen. Data for the bub3 strain (AID 167). The note with it: S. cerevisiae bub3 mutant strain, at 50.0 µM, hits give high values. In short, it runs like this:
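Growth of a checkpoint-deficient yeast mutant is measured after compound exposure. Values represent inhibition relative to vehicle.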

Experiment [6] is described as follows: NCI Yeast Anticancer Drug Screen. Data for the mlh1 rad18 strain (AID 175). As to conditions: S. cerevisiae mlh1 rad18 strain growth inhibition; at 50.0 µM; hits give high values. In short, it runs like this:
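In this whole-cell yeast screen, a strain with altered DNA damage repair is challenged with compound, and its growth is measured against matched vehicle-treated controls.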

The panel holds about 79,000 compounds, 15% with a hit somewhere; the sample as a whole holds those more often. Values without a mark were called inactive. The source made the active and inactive calls. No stated cut-off is given here; in the data, active means growth inhibition above about 70%; inactive means the rest.

As to `CN(CCOc1ccccc1)Cc1ccccc1`, the growth inhibition is 33.1% in experiment [1]; 7.15% in experiment [2]; 50.7% in experiment [3]; 31.3% in experiment [4]; 40.1% in experiment [5]; 34.4% in experiment [6].

Consider `CCOC(=O)C(NC(N)=O)C(=O)OCC`, for which the growth inhibition is -1.05% in experiment [1]; 15% in experiment [2]; 0.95% in experiment [3]; -34.7% in experiment [4]; 21.9% in experiment [5]; 4.7% in experiment [6].

Take `CC1=NCC(C)S1` (stereo not given): the growth inhibition in experiment [1] was -3.3%; in experiment [2], -9.95%; in experiment [3], 7%; in experiment [4], -6.05%; in experiment [5], -9.3%; in experiment [6] it was -5.75%.

`Nc1ccc(C(=O)NCCCC(=O)O)cc1`: the growth inhibition was -1.85% in experiment [1]; 19.2% in experiment [2]; -1.75% in experiment [3]; 0.85% in experiment [4]; -3.75% in experiment [5]; -14.6% in experiment [6].

Regarding `CN=C(N)SCCCSC(N)=NC`, the growth inhibition in experiment [1] is 17.6%; in experiment [2], 14%; in experiment [3] it was 28%; in experiment [4], 30.7%; in experiment [5] it was 15.6%; in experiment [6] it was 8.5%.

Turning to `O=C(NC12CC3CC(CC(C3)C1)C2)C(=O)c1c[nH]c2ccc(Br)cc12`, the growth inhibition in experiment [1] is -21.9%; in experiment [2], -20.3%; in experiment [3], -14.1%; in experiment [4], -21.4%; in experiment [5] it was -2.95%; in experiment [6], -52.4%.

Take `CC(C)/C=N\N1C(N)=C(C#N)C(C#N)(C#N)C1C(C)C` (stereo not given): the growth inhibition in experiment [1] is -0.65%; in experiment [2] it was 10.5%; in experiment [3] it was -35.3%; in experiment [4], -19.4%; in experiment [5], -12.2%; in experiment [6] it was -41.3%.

As to `N#CC1=C(c2ccccc2)NNC(c2ccc(Cl)cc2)CC1=O` (stereo not given), the growth inhibition was -18.1% in experiment [1]; -1.45% in experiment [2]; 2.4% in experiment [3]; 6.8% in experiment [4]; -22.6% in experiment [5]; 36.5% in experiment [6].

Turning to `CCOC(=O)C(=O)C(Cc1ccccc1)C(=O)OCC` (stereo not given), the growth inhibition in experiment [1] is 0.2%; in experiment [2], -3.95%; in experiment [3], 9.75%; in experiment [4] it was -46.5%; in experiment [5], 11.7%; in experiment [6] it was -7.2%.

Turning to `NC(=O)NC=O`, the growth inhibition in experiment [1] is 10.8%; in experiment [2] it was -3.95%; in experiment [3], 14.7%; in experiment [4], 1.25%; in experiment [5], -14.6%; in experiment [6], 14.3%.

For `CCC(C)(C)C(O)c1ccc2c(c1)OCO2` (stereo not given), the growth inhibition is -0.2% in experiment [1]; -13.2% in experiment [2]; 4.1% in experiment [3]; -7.65% in experiment [4]; 1.3% in experiment [5]; -28.5% in experiment [6].

Consider `CC(=O)c1c(C)c(Cl)c(C)c(Cl)c1O`, for which the growth inhibition is -14.6% in experiment [1]; 2.75% in experiment [2]; 17.6% in experiment [3]; 7.4% in experiment [4]; 26.4% in experiment [5]; 7% in experiment [6].

`C=CCN(CC=C)C(=O)Nc1cccc2c(NC(=O)N(CC=C)CC=C)cccc12`: the growth inhibition in experiment [1] is -24%; in experiment [2], -23.6%; in experiment [3] it was -17.5%; in experiment [4], 4.5%; in experiment [5] it was -21.8%; in experiment [6], -23.4%.

Turning to `O=C(c1ccccc1)C(c1ccccc1)C1(O)C(=O)Nc2c(Cl)ccc(Cl)c21` (stereo not given), the growth inhibition was -18.1% in experiment [1]; 10.6% in experiment [2]; 5% in experiment [3]; -0.05% in experiment [4]; -8.1% in experiment [5]; -29.2% in experiment [6].

Turning to `CCC(CC)c1nc2c([nH]1)c(=O)n(C)c(=O)n2C`, the growth inhibition in experiment [1] was -34%; in experiment [2] it was 8.1%; in experiment [3], 5.3%; in experiment [4] it was -32.5%; in experiment [5], -7.2%; in experiment [6], -10.3%.

Turning to `CC(=O)[CH-]C(=O)c1ccccc1.CC(=O)[CH-]C(=O)c1ccccc1.CC[C@H](CCC(C)[C@H]1CCC2[C@@H]3CC=C4C[C@@H]([O-])CC[C@]4(C)C3CC[C@@]21C)C(C)C.CC[C@H](CCC(C)[C@H]1CCC2[C@@H]3CC=C4C[C@@H]([O-])CC[C@]4(C)C3CC[C@@]21C)C(C)C.Cl.[Ti+4]` (stereo not given in full), the growth inhibition is 19% in experiment [1]; 3.9% in experiment [2]; 23.2% in experiment [3]; -11.2% in experiment [4]; 27.1% in experiment [5]; 5.05% in experiment [6].

Turning to `CCOc1ccc2nc(SCCl)sc2c1`, the growth inhibition in experiment [1] is 6.1%; in experiment [2], -2.7%; in experiment [3], 7.65%; in experiment [4] it was -14.9%; in experiment [5] it was -35.1%; in experiment [6], 2.8%.

Regarding `Cc1cc(OCCCC(=O)O)ccc1Cl`, the growth inhibition in experiment [1] was 51.8%; in experiment [2] it was 30.7%; in experiment [3], 54.1%; in experiment [4] it was 34.9%; in experiment [5], 49.1%; in experiment [6], 52.1%.

Consider `CCCCCCCCCCCc1cc(=O)n(-c2ccccc2)n1C`, for which the growth inhibition in experiment [1] was 98.8% (active); in experiment [2], 99.2% (active); in experiment [3] it was 99.2% (active); in experiment [4] it was 98.4% (active); in experiment [5], 98.5% (active); in experiment [6], 99% (active).

For `Cc1ccc(S(=O)(=O)c2ccc(C)cc2[N+](=O)[O-])c([N+](=O)[O-])c1`, the growth inhibition is -58.1% in experiment [1]; -52.1% in experiment [2]; -25.4% in experiment [3]; -6.2% in experiment [4]; -19.9% in experiment [5]; -44.6% in experiment [6].
